Assay results from PubChem BioAssay (EPA / NIEHS).
Some compounds were tested as several samples or in several runs, with calls that do not always agree. Activity calls are given as the source filed them. How the source made its calls: active means hit-call score of the fitted dose curve at least 0.9, where 1 is the maximum; inactive means score below 0.9.

Read-out: Interleukin-8 (IL8), CXCL8 (gene 3576)
Experiment: BSK_3C_IL8: BioMAP Diversity Plus: 3C Assay for Interleukin-8 (IL8) Biomarker Activity (AID 2283020)
Conditions: primary human endothelial cells (HUVEC); actives raise or lower the signal
How it was run: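 Human vascular endothelial cells (umbilical vein) in the 3C system; IL-8 level detected by ELISA at 24 h post-dose, with DMSO as baseline.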

| Structure (SMILES) | outcome | AC50 |
| --- | --- | --- |
| O=C=NC1CCC(CC2CCC(N=C=O)CC2)CC1 (stereo unspecified) | inactive |  |
| CCc1c(C)cc(N)c(CC)c1N | inactive |  |
| CCCCC(CC)COCCC#N (stereo unspecified) | inactive |  |
| CCC(=O)OCc1ccccc1 | inactive |  |
| CC(=O)Nc1ccccc1O | inactive |  |
| O=P(c1ccccc1)(c1ccccc1)c1ccccc1 | inactive |  |
| OC1OC[C@@H](O)[C@H](O)[C@H]1O (stereo partly specified) | inactive | 5.39 µM (active) |
| NCCNCCN | inactive |  |
| Cc1ccc(O)c(C(C)(C)C)c1 |  | 36.5 µM (active) |
| C=C[Si](OCC)(OCC)OCC | inactive |  |
